In all, about 1,500 compounds went through this assay and about 460 (31%) were called active.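 Rule for the calls: active = viability at or below 80% at any tested concentration, marking the compound as toxic; inactive = the rest.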 The list is a sample of the results. Entries with a potency or affinity are not part of this list.
Assay: viability loss in THP-1 monocytes – THP-1 cells, cytotoxicity control for Vif-APOBEC3G degradation inhibitor project, dose response (AID 1117359)
Details: THP-1 viability, CellTiter-Glo luminescence, 72 h; series mostly up to 40 µM

| Structure (SMILES) | outcome |
| --- | --- |
| CCOC(=O)C1=C(COC(=O)/C=C/c2ccco2)NC(=O)NC1C (stereo not drawn) | inactive |
| Cc1ccc(NC(=O)CN2C(=O)N/C(=C/c3ccco3)C2=O)cc1 | inactive |
| C=CC1=C(C(=O)O)N2C(=O)C(NC(=O)Cc3ccccc3)C2SC1 (stereo not drawn) | inactive |
| Cc1cc(C(=O)NCCCN2CCCC2=O)no1 | inactive |
| CCOC(=O)C1=C(c2ccccc2)NC(=O)NC1c1cc(Cl)c(O)c(OC)c1 (stereo not drawn) | inactive |
| Cc1nc(-c2noc(-c3ccccc3Cl)n2)c(C(F)(F)F)o1 | inactive |
| COc1cccc(CC(=O)N2CCCC(CO)(Cc3ccc(F)cc3F)C2)c1 (stereo not drawn) | inactive |
| COc1ccc(/C=N/NC(=O)CN2CCN(Cc3ccccc3)CC2)cc1Br | inactive |
| O=C(COc1ccc([N+](=O)[O-])cc1)NC(C(=O)O)C(O)c1cccc([N+](=O)[O-])c1 (stereo not drawn) | inactive |
| COc1cc(NC(=O)CSCC(=O)N(C)C2CCCCC2)cc(OC)c1 | inactive |
| O=C(O)COc1ccc2c(c1)O/C(=C\c1ccco1)C2=O | inactive |
| O=C(NC(=O)N1CCN(c2ccc([N+](=O)[O-])cn2)CC1)c1c(Cl)cccc1Cl | inactive |
| CC(C)(C)OC(=O)N1CCN(c2ccc([N+](=O)[O-])cc2)CC1 | inactive |
| CCc1ccccc1NC(=S)N(Cc1ccc(OC)cc1)CC1CCC(C(=O)O)CC1 (stereo not drawn) | inactive |
| O=C(Cn1c(NCCO)nc2ccccc21)NCC(F)(F)F | inactive |
| COc1cc(C(=O)NNC(=S)NCc2ccco2)cc(OC)c1OC | inactive |
| Cc1ccc(C(CC(=O)NCc2ccco2)c2ccccc2)c(O)c1 (stereo not drawn) | inactive |
| Cc1ccc(C(=O)N/C(=C/c2cccnc2)C(=O)NCc2ccco2)cc1 | inactive |
| O=C(O)CSc1c2c(nc3cc(C(=O)Nc4cccc(C(F)(F)F)c4)ccc13)CCC2 | inactive |
| COc1cc(/C=C2/C(=O)c3cccc([N+](=O)[O-])c3C2=O)c(Br)cc1O | inactive |
| CCN(CC)c1ccc(NC(=O)CCS(=O)(=O)c2ccc(Br)cc2)c(C)c1 | inactive |
| CCOC(=O)C(C)N1C(=O)S/C(=C\c2ccc(-c3ccccc3C(=O)O)o2)C1=O (stereo not drawn) | inactive |

| Structure (SMILES) | outcome |
| --- | --- |
| CCN(CC)Cc1cc(O)c(CN(CC)CC)cc1O | inactive |
| CNC[C@H](O)c1ccc(O)c(O)c1 | inactive |
| COc1cccc(NC(=O)CSc2nnc(-c3ccco3)c(-c3ccco3)n2)c1 | inactive |
| CCOC(=O)CNc1nc2ccccc2n2c(C)nnc12 | inactive |
| COc1cc(NCCCNC(C)C)c2nccc(C)c2c1 | inactive |
| COc1cc(CC(=O)NCC(C)(C)N2CCOCC2)cc(OC)c1OC | inactive |
| C[C@H](NC(=O)c1ccco1)C(=O)Nc1cccc([N+](=O)[O-])c1 | inactive |
| COc1ccc(OC)c(N2C(=O)[C@@H]3C(c4ccccc4Cl)=NO[C@@H]3C2=O)c1 | inactive |
| CCN(C(=O)CN1CCN(c2ccc(O)cc2)CC1)c1c(N)n(Cc2ccccc2)c(=O)[nH]c1=O | inactive |
| COC1=C(Br)C(=O)c2nc(C)ccc2C1=O | inactive |
| CCOc1cccc(=O)c2c(C)n(CC(=O)c3ccccc3)c(C)c12 | inactive |
| COc1ccc(CNS(=O)(=O)c2cc(Br)cc3c2N(C(C)=O)C(C)C3)cc1 (stereo not drawn) | inactive |
| Cc1[nH]n(-c2nc(-c3ccccc3F)cc(=O)[nH]2)c(=O)c1CCO | inactive |
| COc1cc2ccccc2cc1C(=O)N1CCN(c2ccccc2O)CC1 | inactive |
| O=[N+]([O-])c1ccc2c(c1)S(=O)c1ccccc1-2 (stereo not drawn) | inactive |
| C/C(=N\Nc1ccc([N+](=O)[O-])cc1[N+](=O)[O-])c1cc2c(ccc3ccccc32)oc1=O | inactive |
| CC1=Nc2cccc3cccc(c23)N1 | inactive |
| CCS(=O)(=O)N1CCN(C(=O)c2cccc3ccccc23)CC1 | inactive |
| O=c1c(O)cccc2cc(O)c(O)c(O)c12 | inactive |
| CC12CCC(C(=O)Nc3ccc(Br)cn3)(OC1=O)C2(C)C (stereo not drawn) | inactive |
| COc1ccc(S(=O)(=O)N2CCC(C(=O)NCc3cccnc3)CC2)cc1Cl | inactive |
| O=C(Nc1ccc(C(=O)N2CCOCC2)cc1)c1ccccc1[N+](=O)[O-] | inactive |

| Structure (SMILES) | outcome |
| --- | --- |
| O/C=c1\ccc2cccc3nc(C(F)(F)F)nc1c23 | inactive |
| Cc1ccc(C)c(NC(=S)NCc2ccccc2)c1 | inactive |
| Cc1ccc(C(=O)NNS(=O)(=O)c2ccccc2[N+](=O)[O-])cc1 | inactive |
| CN(C)c1ccc(N2C(=O)CSC2=S)cc1 | inactive |
| CC(C)C(C)NC(=O)COc1ccc(S(=O)(=O)N2CCOCC2)cc1Cl (stereo not drawn) | inactive |
| O=C1CC(Nc2ccc(N3CCOCC3)cc2)C(=O)N1CCc1ccccc1 (stereo not drawn) | inactive |
| O=C(CNC(=O)c1ccc(Cl)cc1Cl)OCc1nnc(-c2ccccc2Br)o1 | inactive |
| CCOC(=O)/C=C1\SC(C)C(=O)N1CC(=O)N(CCC#N)c1ccccc1 (stereo not drawn) | inactive |
| CC(C)CC(NC(=O)/C(=C/c1ccco1)NC(=O)c1ccc(Br)o1)C(=O)O (stereo not drawn) | inactive |
| CCC(C)(C)NC(=O)C(c1ccc(F)cc1)N(Cc1ccco1)C(=O)c1cnccn1 (stereo not drawn) | inactive |
| O=C(Cc1csc(N2CCOCC2)n1)N/N=C/c1ccc(O)c(O)c1O | inactive |
| O=C(CCN1CCN(c2ccccc2)CC1)N/N=C/c1ccc(O)c(O)c1O | inactive |
| CC1CCCN(CC(O)CN2CCN(CC(O)CN3CCCC(C)C3)C(C)C2)C1 (stereo not drawn) | inactive |
| COC(=O)c1ccccc1NC(=O)CCS(=O)(=O)c1ccc(Br)cc1 | inactive |
| COc1cccc(NC(=O)CN(C)C(=O)CCCc2nc3ccccc3s2)c1 | inactive |
| COC(=O)C1=C(O)/C(=C\c2ccc(CNC(=O)C(=O)Nc3ccc(C)c(C)c3)o2)N=C1C | inactive |
| Cc1cn(C2CCCCO2)c(=O)[nH]c1=O (stereo not drawn) | inactive |
| O=C(CCCN1C(=O)/C(=C\c2ccco2)SC1=S)Nc1ccc2ccccc2c1 | inactive |
| CC(=C\c1ccco1)/C=C1/SC(=S)N(CC(=O)O)C1=O | inactive |
| COC(=O)c1ccccc1NC(=O)CNC(=O)c1ccc(OC)cc1 | inactive |
| COc1ccc(NC(=O)c2cccnc2C(=O)O)c(OC)c1 | inactive |
| COc1ccc(CNC(=O)c2sc3nc4c(c(C(F)(F)F)c3c2N)CCC4)cc1OC | inactive |

| Structure (SMILES) | outcome |
| --- | --- |
| O=C(O)c1c2c(nc3ccc(Cl)cc13)CCC2 | inactive |
| Cc1ccc(C(c2nnnn2CC2CCCO2)N2CCN(C)CC2)cc1 (stereo not drawn) | inactive |
| O=[N+]([O-])c1cc2oc3c(c2c(C=NCc2ccncc2)c1O)CCCC3 | inactive |
| COc1cc2c3c(c1OC)C1(C=CC(=O)C=C1)CC3N(C(=O)CCC(=O)O)CC2 (stereo not drawn) | inactive |
| Oc1ccc(-c2cn3c(n2)SCC3)cc1O | inactive |
| O=C(CCCCl)Nc1nc(-c2ccc3c(c2)OCCO3)cs1 | inactive |
| COc1ccc(OC)c(N/C(C)=C/C(=O)c2ccc(C)o2)c1 | inactive |
| COc1ccc(O)c(N)c1 | inactive |
| CCCCCC#CCC#CCC#CCC#CCCCC(=O)O | inactive |
| CC(=O)Nc1cccc(-c2cc(-c3c(Cl)cccc3Cl)no2)c1 | inactive |
| COc1ccc(NC(=O)/C=C/c2ccc(S(=O)(=O)N3CCOCC3)cc2)cc1 | inactive |
| Cc1cc(-c2n[nH]c(=S)n2/N=C/C=C/c2ccco2)n[nH]1 | inactive |
| COc1ccc(C)cc1NC(=O)COC(=O)CCC(=O)c1cccs1 | inactive |
| N#Cc1ccccc1CN1C(=O)S/C(=C/c2cccn2-c2ccc(C(=O)O)cc2)C1=O | inactive |
| O=C(NCC(c1ccco1)N1CCCC1)c1cccc(S(=O)(=O)N2CCCCC2)c1 (stereo not drawn) | inactive |
| COc1cc(C(C2C(=O)CC(C)(C)CC2=O)C2C(=O)CC(C)(C)CC2=O)cc(OC)c1OC | inactive |
| O=C(NC1CC1)c1cc(-c2ccco2)nc2ccccc12 | inactive |
| COCCNC(=O)Nc1ccc2nc(-c3ccco3)c(-c3ccco3)nc2c1 | inactive |
| CC(C)CN(C(=O)CN1CCN(S(=O)(=O)c2ccccc2)CC1)c1c(N)n(CC(C)C)c(=O)[nH]c1=O | inactive |
| COC(=O)[C@@]1(Cc2ccc(OC)cc2)[C@H]2c3cc(C(=O)N(C)C)n(C[C@H](O)CO)c3C[C@H]2CN1C(=O)c1ccccc1 | inactive |
| O=C(Nc1nnc(C2CC2)s1)c1ccc(S(=O)(=O)c2ccccc2)cc1 | inactive |
| Cc1nc(C)c(C(=O)Nc2nc3c(C)cccc3s2)o1 | inactive |

| Structure (SMILES) | outcome |
| --- | --- |
| S=c1[nH]nc(COc2ccc(Cl)cc2)o1 | inactive |
| CCCCCCNS(=O)(=O)c1ccccc1Br | inactive |
| Clc1ncnc2scc(-c3ccccc3)c12 | inactive |
| Nc1ccc(S(=O)(=O)c2cc(O)c3ccccc3c2O)cc1 | inactive |
| CCOC(=O)/C(C#N)=C/c1c(OCC)n(CC)c2ccccc12 | inactive |
| COc1ccc(CCN2C(=O)CC(Nc3ccc(N4CCOCC4)cc3)C2=O)cc1OC (stereo not drawn) | inactive |
| O=C1CCC(CCC(=O)N2CCCC(C(=O)c3ccc4c5c(cccc35)CC4)C2)=NN1 (stereo not drawn) | inactive |
| Nc1cc(N)c(OCC(F)(F)F)cc1OCC(F)(F)F | inactive |
| CC(=O)c1ccc2c(c1)C1C=CCC1C(c1ccncc1)N2 (stereo not drawn) | inactive |
| Cc1cccc(Cc2nnc(CCC(=O)N(C)C3CCOC3)o2)c1 (stereo not drawn) | inactive |
| CCCCn1c(N)c(N(CCC(C)C)C(=O)C2=NN(c3cc(C)ccc3C)C(=O)CC2)c(=O)[nH]c1=O | inactive |
| COc1ccccc1NS(=O)(=O)c1cccs1 | inactive |
| CNc1ccc(Br)cc(C(=O)/C=C/c2cc(OC)ccc2OC)c1=O | inactive |
| CN(C)S(=O)(=O)c1cccc(NC(=S)N/N=C/c2ccc(O)c(O)c2O)c1 | inactive |
| Cc1ccc(C=C2C(Cl)=C(Cl)C(Cl)=C2Cl)cc1 | inactive |
| COC(=O)COc1ccc(S(=O)(=O)Nc2ccc(C(N)=O)cc2)cc1C | inactive |
| O=C1CSC(c2cccnc2)N1Cc1cccnc1 (stereo not drawn) | inactive |
| Cc1cc(C)c(C(=O)/C=C/c2ccco2)c(=O)[nH]1 | inactive |
| N#CC(C#N)=Cc1cccn1-c1ccc(C(=O)O)cc1 | inactive |
| CCOC(=O)CN(C(=O)CSc1nnc(COc2ccc(OC)cc2)n1CC)c1ccccc1 | inactive |
